Autofluor counter = counter-screen for toxin protease inhibitors: compound fluorescence; compound autofluorescence counterscreen, microsphere flow cytometry; hits give high values; fluorescence intensity (no concentration beside the values); 3.1% of 360,000 active; in the data active means fluorescence intensity above about 16000; inconclusive means no clear call, values can overlap the other calls
BoNT A protease = BoNT/A light chain protease inhibitors, primary screen, biochemical, flow cytometry, MLPCN library. multiplex microsphere protease substrate cleavage. inhibition, % at 10 µM. Botulinum neurotoxin type A light chain protease (Clostridium botulinum A str. ATCC 3502). 0.17% of 360,000 active; in the data active means inhibition above about 30%; inconclusive means no clear call, values can overlap the other calls; further: plate controls were buffer without enzyme for full effect and enzyme alone for no effect
BoNT-F LC inh = BoNT/F light chain protease inhibitors, primary screen, biochemical, flow cytometry, MLPCN library; Botulinum neurotoxin type F light chain protease (Clostridium botulinum); Multiplex microsphere protease cleavage assay; inhibition, % at 10 µM; 0.22% of 360,000 active; AID 588497, 2011; in the data active means inhibition above about 35%, passing the limit was not always enough; inconclusive means no clear call, values can overlap the other calls; further: plate controls were buffer without enzyme for full effect and enzyme alone for no effect
Anthrax LF prot = Bacillus anthracis LF protease inhibitors, primary screen, biochemical, multiplex microsphere, MLPCN library; multiplex microsphere protease cleavage assay; 0.12% of 360,000 active; Lethal factor (Bacillus anthracis), P15917; inhibition, % at 10 µM; in the data active means inhibition above about 30%; inconclusive means no clear call, values can overlap the other calls; further: plate controls were buffer without enzyme for full effect and enzyme alone for no effect
Target sequence (P15917 whole entry, looked up): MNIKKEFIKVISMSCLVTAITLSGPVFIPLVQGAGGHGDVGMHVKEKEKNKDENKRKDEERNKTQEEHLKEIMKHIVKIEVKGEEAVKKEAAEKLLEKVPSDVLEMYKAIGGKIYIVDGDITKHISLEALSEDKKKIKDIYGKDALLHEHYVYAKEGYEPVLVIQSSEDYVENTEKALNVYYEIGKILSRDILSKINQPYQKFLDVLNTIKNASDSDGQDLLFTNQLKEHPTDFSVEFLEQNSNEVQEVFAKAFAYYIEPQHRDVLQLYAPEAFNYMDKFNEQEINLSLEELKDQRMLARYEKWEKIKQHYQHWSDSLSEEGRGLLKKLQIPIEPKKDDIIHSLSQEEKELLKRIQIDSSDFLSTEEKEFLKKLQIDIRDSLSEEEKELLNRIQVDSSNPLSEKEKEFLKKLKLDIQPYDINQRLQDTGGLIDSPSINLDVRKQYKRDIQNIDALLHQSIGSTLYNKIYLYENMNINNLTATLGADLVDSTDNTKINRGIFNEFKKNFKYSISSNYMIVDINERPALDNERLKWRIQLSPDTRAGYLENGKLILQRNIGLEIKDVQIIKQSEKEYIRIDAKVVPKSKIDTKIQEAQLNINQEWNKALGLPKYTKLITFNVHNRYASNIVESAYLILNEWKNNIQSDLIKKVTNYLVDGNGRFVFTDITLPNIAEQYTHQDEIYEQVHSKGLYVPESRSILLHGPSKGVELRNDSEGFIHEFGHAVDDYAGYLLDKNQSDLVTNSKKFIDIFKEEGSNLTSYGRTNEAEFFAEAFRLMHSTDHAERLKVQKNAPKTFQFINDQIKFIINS
BoNT-A LC CP1 = BoNT/A light chain protease inhibitors, confirmation, biochemical, flow cytometry, cherry pick 1 | shares compounds with BoNT-F LC inh | multiplex microsphere protease assay | inhibition, % at 10 µM | 3% of 720 active | AID 602139, 2011; in the data active means inhibition above about 32%
BoNTF LC inh 1 = BoNT/F light chain protease inhibitors, confirmation, biochemical, flow cytometry, cherry pick 1; shares compounds with BoNT-F LC inh; multiplex microsphere protease cleavage assay; inhibition, % at 10 µM; 720 tested, under 10 active; AID 602140, 2011
Anthrax LF CP1 = Bacillus anthracis LF protease inhibitors, confirmation, biochemical, multiplex microsphere, cherry pick 1 | inhibition, % at 10 µM | multiplex microsphere protease cleavage assay | shares compounds with BoNT-F LC inh | AID 602142, 2011 | 720 tested, under 10 active
BoNTA LC inh 2 = BoNT/A light chain protease inhibitors, confirmation, biochemical, flow cytometry, cherry pick 2; shares compounds with BoNT A protease; multiplex microsphere protease cleavage assay; inhibition, % at 10 µM; 10% of 150 active; in the data active means inhibition above about 24%
Anthrax LF CP2 = Bacillus anthracis LF protease inhibitors, confirmation, biochemical, multiplex microsphere. shares compounds with BoNT A protease. multiplex microsphere protease cleavage assay. inhibition, % at 10 µM. 7% of 150 active. AID 602327, 2012; in the data active means inhibition above about 25%
BoNT-F LC CP2 = BoNT/F light chain protease inhibitors, confirmation, biochemical, flow cytometry, cherry pick 2; multiplex microsphere protease cleavage assay; AID 602336, 2012; inhibition, % at 10 µM; 7% of 150 active; shares compounds with BoNT A protease; in the data active means inhibition above about 25%
* hit, by the source's call; ? = inconclusive; nt = no result given. Shown are actives, neighbours in structure and some others; about 3.5% of the full set was active somewhere. Unless noted, how the calls were made is not given here.

SMILES	Autofluor counter	BoNT A protease	BoNT-F LC inh	Anthrax LF prot	BoNT-A LC CP1	Anthrax LF CP1	others
Cc1cc2cc(CNC(=O)Cc3cccs3)ccc2n1C	2301	75*	-62	-53	nt	nt	BoNTA LC inh 2=20;Anthrax LF CP2=9;BoNT-F LC CP2=-23
COc1ccc(C(=O)NCc2ccc3[nH]c(C)cc3c2)cc1OC	3032	65*	-45	-4	0	3	BoNTF LC inh 1=-4
O=C(Nc1cccc(O)c1)c1cccc(S(=O)(=O)N2CCCCCC2)c1	3670	2	-4	10	nt	nt
CCN(CC)S(=O)(=O)c1ccc2oc(C(=O)NCCN3CCOCC3)c(C)c2c1	5315	-1	-1	-2	nt	nt
O=C(CCCc1nc2ccccc2s1)NCc1ccc(F)cc1	1938	3	40*	0	0	-4	BoNTF LC inh 1=-3
FC(F)(F)c1cc(Oc2ccccc2)nc(-c2ccccn2)n1	8937	0	-1	1	nt	nt
CCCCCn1nc(C(=O)N(CCOC)c2c(N)n(CCCC)c(=O)[nH]c2=O)c2ccccc2c1=O	?	-2	-2	1	nt	nt
O=C(O)CN1CCN(CC(=O)O)CCN(CC(=O)O)CCN(CC(=O)O)CC1	5999	9	63*	9	nt	nt	BoNTA LC inh 2=6;Anthrax LF CP2=4;BoNT-F LC CP2=48*
CCCCC(=O)C1CCN(Cc2ccccc2)CC1	7263	0	33	-2	1	0	BoNTF LC inh 1=-5
COc1cc(NC(=O)CCc2nc(-c3cccs3)no2)cc(OC)c1OC	3912	2	42*	8	0	1	BoNTF LC inh 1=-5
C=CCn1c(CCC)nc2ccccc21	4013	0	0	0	nt	nt
Cc1nn(C)c(C)c1NC(=O)c1cc2nc(-c3ccco3)cc(C(F)(F)F)n2n1	3882	0	-1	-4	0	4	BoNTF LC inh 1=0
Cc1cc2cc(CNC(=O)c3ccc(Br)o3)ccc2[nH]1	2858	67*	-110	-78	nt	nt	BoNTA LC inh 2=23;Anthrax LF CP2=18;BoNT-F LC CP2=-18
Cc1cccc(NC(=O)NCc2ccc3c(c2)cc(C)n3C)c1	1708	58*	-149	-131	nt	nt	BoNTA LC inh 2=21;Anthrax LF CP2=3;BoNT-F LC CP2=-37
CCS(=O)(=O)N1N=C(c2cccc(NS(C)(=O)=O)c2)CC1c1ccccc1 (stereo not drawn)	25649*	94*	30	44*	-6	-8
Cc1cc2cc(CNC(=O)C3CCCC3)ccc2n1C	3369	45*	-32	1	nt	nt	BoNTA LC inh 2=4;Anthrax LF CP2=4;BoNT-F LC CP2=-2
CCOc1ccc(NC(=O)c2[nH]c(C)c(C(C)=O)c2C)cc1	7115	-1	35*	3	-2	-2	BoNTF LC inh 1=-7
CC1CCN(CCCCOc2ccccc2Br)CC1	3041	6	43*	0	0	0	BoNTF LC inh 1=-5
C[C@H]1COC(=O)[C@@H](Cc2ccc(F)cc2)C/C=C\C[C@@H](CC(=O)N[C@@H](CO)Cc2ccccc2)C(=O)N1	4149	-1	-7	-14	nt	nt
COc1ccc(CCNC(=O)c2ccc(Cl)c(S(=O)(=O)N(C)c3ccccc3)c2)cc1	9294	-1	-2	0	nt	nt
Cc1[nH]n(-c2ccccc2)c(=O)c1N=Nc1cccc(Cl)c1	3809	-3	-15	4	nt	nt
Cc1ccccc1NS(=O)(=O)c1nnc(NC(=O)c2ccccc2C)s1	4616	-1	-3	-6	nt	nt
Cc1cc(C)c(C(=O)N2CCC3(CC2)OCCO3)c(C)c1	3972	-2	26	5	nt	nt
CCc1cc(C(=O)c2ccc(Br)cc2)c(NC(=O)CN(CC)CC)s1	4112	-2	?	32*	0	-1	BoNTF LC inh 1=-4
CC1=CC(C)(C)N(C(=O)CSc2nnc(C)s2)c2ccc(C)cc21	10646	0	-10	3	nt	nt
SMILES	Autofluor counter	BoNT A protease	BoNT-F LC inh	Anthrax LF prot	BoNT-A LC CP1	Anthrax LF CP1	others
Cc1cc(C)n(-c2nnc(NC34CC5CC(CC(C5)C3)C4)nn2)n1	2849	52*	11	20	16	21	BoNTF LC inh 1=-6
Cc1c(C(=O)NCc2ccc3c(c2)cc(C)n3C)cccc1[N+](=O)[O-]	1750	78*	-88	-100	nt	nt	BoNTA LC inh 2=6;Anthrax LF CP2=3;BoNT-F LC CP2=-8
Cc1cc(C(=O)Nc2cc(C(C)(C)C)on2)c(C)o1	5818	-1	?	100*	0	-2	BoNTF LC inh 1=-1
COc1cccc(/C=C/C(=O)OCC(=O)c2ccc(Br)cc2)c1	3698	0	2	-5	nt	nt
CC1(C)CC(=O)C=C(NCc2ccccc2)C1	9398	-1	-12	-2	nt	nt
COCCOC(=O)c1c(NC(=O)CN2CCOCC2)sc(C(N)=O)c1C	3101	1	-4	1	nt	nt
Cc1cc2cc(CNC(=O)c3ccc(Br)o3)ccc2n1C	2858	62*	-61	-24	nt	nt	BoNTA LC inh 2=15;Anthrax LF CP2=10;BoNT-F LC CP2=-11
CSc1nc2ccc(Br)cc2[nH]1	4612	-1	-5	-3	nt	nt
CCOc1ccc2nc3sc(C(=O)N4CCOCC4)c(N)c3cc2c1	4394	13	0	2	-1	-3	BoNTF LC inh 1=-5
COc1cc(S(=O)(=O)N(Cc2cccs2)CC2CCCO2)ccc1-n1cnnn1 (stereo not drawn)	5631	?	41*	1	0	0	BoNTF LC inh 1=-3
CCS(=O)(=O)N1CCN(c2ccc(Cl)cc2[N+](=O)[O-])CC1	2413	0	-3	1	nt	nt
Cc1ccc(-c2csc3ncnc(NCCC(=O)O)c23)cc1C	4222	0	?	5	nt	nt
c1ccc(-c2nc3nc4ccccc4nc3n2CC2CCCO2)cc1 (stereo not drawn)	4262	1	4	-4	nt	nt
CCCn1c(=O)cc(N)n(-c2ccc(OC(F)(F)F)cc2)c1=O	2831	0	12	-11	nt	nt
O=c1c(Cl)c2oc3ccccc3nc-2c2ccccc12	6118	47*	6	25	32*	23	BoNTF LC inh 1=8
O=c1cc(-c2ccccc2)[nH]n1-c1ccccc1	3612	0	2	-9	nt	nt
Cc1ccc(S(=O)(=O)NCc2ccc3[nH]c(C)cc3c2)cc1	4738	20	-42	0	nt	nt	BoNTA LC inh 2=1;Anthrax LF CP2=-1;BoNT-F LC CP2=3
Cc1cc2cc(CNC(=O)c3cccc([N+](=O)[O-])c3)ccc2[nH]1	2875	79*	-64	-49	nt	nt	BoNTA LC inh 2=27*;Anthrax LF CP2=-1;BoNT-F LC CP2=14

Bioassay records: PubChem BioAssay, NMMLSC
